# Assay results: PubChem BioAssay AID1508600 (Functional Genomics Laboratory (NCATS/FGL), 2020)
# The whole screen tested about 53,000 sequences, of which about 3,700 (7%) were called active. Only a selection was taken, and actives are over-represented in it overall. Values without a mark were called inactive.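 Rule for the calls: active = gene knockdowns whose robust z-score for IL-1 alpha signal is at least 2 or at most -2, so actives lie on both sides; inactive = the rest.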
# Assay: Components of the Cytosolic LPS Sensing Pathway: Gene Identification via Genome-wide siRNA Screen;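 note: robust z of the log signal after scaling to non-targeting control siRNA wells of the plate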
# Conditions: RAW264.7 macrophages, IL-1a HTRF, actives lie on both sides, screened at 100 nM (by protocol), cells primed 5 h with Pam3CSK4 first
# In short: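 RAW264.7 mouse macrophages reverse-transfected with single siRNAs (100 nM final) for 48h, primed with Pam3CSK4 for 5 hours, then transfected with LipidA for 24 hour. Supernatant IL-1a read by HTRF; values normalized to negative-control median, log-transformed robust z-scores.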
row,Sequence,z-score
1,GGCUCUGCUGGAUAUCAUGTT against Med24,-1.08
2,CCGCCGAUGAGUUUGUUAATT against Hsd17b3,1.2
3,GCAGUAGAUCCUGAUUUUGTT against Cdh12,-0.382
4,GGAAGAACUCAAGAGGGAATT against Plpp2,-0.775
5,GCUUCUUCCUUAGAUGGCATT against Kcnb1,-1.32
6,GGUUGGAGAUCUCAUCUAUTT against Exosc3,0.699
7,GGCCUAUUUGUUUUUGAAATT against Mthfd2,1.45
8,GGACAUUGCCCACAUGACCTT against Rnf227,-0.15
9,GGGACAGAUACUAAACUCUTT against Wfdc2,3.49 (active)
10,GCUUGGGUAAUAGAAAUCATT against Btnl1,0.6
11,GGAAAAGGGUCGUGCCUGUTT against Gm9991,-0.07
12,GGGUCCUAAGGGAUUUAUUTT against Klf16,-0.49
13,GCCGGUGACUUUCUAAUUUTT against Yrdc,-1.32
14,GGAAGACACACAGUACAUGTT against Rfx2,2.92 (active)
15,GGCCUUUGAGAAGAACAUUTT against Copz1,-2.16 (active)
16,GCAGCGAGGUUAUCAGUAATT against Sox8,-0.554
17,GCUGGCUUCAUUUUACUUATT against Degs1,0.126
18,GGAUAAUGUGAAGUUCAAGTT against Rpl38,0.493
19,CCUAAAGGUUCCCAACAGUTT against Serpinb3d,-0.517
20,GGUCUGAUAACUCUGGAGGTT against Snf8,-0.0859
21,GGAGGAUAUAAAAAAGAAGTT against L2hgdh,0.00317
22,GGUUAACGGAUCAACAUUUTT against Ube2d2a,1.71

row,Sequence,z-score
1,CCGUAAGUCUCGGAUCUCCTT against Plcxd1,0.373
2,GGAGCAGUCUCCUUUUUGUTT against Pcnp,2.14 (active)
3,GGAACCAGUUUAAAUGAUUTT against Marchf7,0.04
4,GCAUGCUGACACUUACUUUTT against Olfr878,-0.872
5,GCAUUGUGAAUAUUCAGAUTT against Cers4,0.623
6,GGUGGCCAUCAAGAAGAUATT against Mapk7,-0.749
7,GGUGUGAGAUCGAAUCAGATT against Arhgef18,0.503
8,GGAAUGUGUCUUCUCAAGUTT against A530021J07Rik,2.35 (active)
9,CCGUCGUACACAAUCUUACTT against Fgfr4,-0.512
10,CCCUCCAGAAAAACAGUUUTT against Znrd2,0.284
11,CCGAAAAUGUGGUAAAGUATT against Smg1,0.948
12,CCUGGUACAAGGAACCAGUTT against Zim1,0.285
13,CCUAUAUGACAAAAGACAGTT against Glra2,-0.168
14,GCCUCUUCAAUCACAUUUATT against Atp6v0a4,3.27 (active)
15,GGUGAUGACGAAGGAAUCCTT against Zfpm2,-1.51
16,CCUCAAAUUAUUGUUGGCATT against Ppip5k1,-2.07 (active)
17,GCUGGAGAUGAUUGUCUGATT against Psmd8,-1.22
18,GGUAGAUUAUAGCAAAAUGTT against Ik,-2.23 (active)
19,CCUGUCAUCACACUCGAGGTT against Coro6,-0.00248
20,GGCCGUGUUAUCCAGAUUGTT against Prkcd,1.43
21,GCCAACCUCUGUGUGUAUUTT against Olfr1263,0.799
22,GGUCACCCUCAAGUACCCUTT against Thop1,-0.188

row,Sequence,z-score
1,GCUGGAAUAUAGGAAUGUCTT against Pex11g,-0.0512
2,GCACACCUAUGUCCACUCUTT against Aars,-0.923
3,GGCAGAACGGAAUAAAAUGTT against Stag2,-3.03 (active)
4,GGUGUCUUUGCUCUUAAUUTT against Sike1,0.277
5,GGUGGAGAAAAAUGCAACATT against Clnk,-0.429
6,GGUGAAAGGAGUCAGUCUATT against Agtrap,-0.013
7,GCAUCCUACUUCUCAACUUTT against Ceacam12,0.328
8,GCAGCAACAUUCUUUGGAUTT against Adk,0.986
9,GCAAAUCAUUUAGGACCCATT against Amer2,-2.54 (active)
10,GGUCUGUGGAUUUAAACUUTT against Sestd1,0.931
11,CCGCAUUUCAGACAUAGGCTT against Olfr248,-0.729
12,GGAAUGGGAUAGAUUUGUUTT against Ung,2.51 (active)
13,GGAUGUCUGACUCAGGUCUTT against Olfr829,0.0622
14,GCGAUCAGUACUGAAGGAATT against Siglecf,-1.27
15,GGAUCCCAGUUCUGGGUAATT against Dok1,-0.0628
16,GGACUGAAGUCCUUGACACTT against Lgi3,-1.46
17,GGACCCUGCUUUUUAAAAATT against Harbi1,0.293
18,GCAGUAAGUCAGUGCCUCATT against Atxn1,1.51
19,GGAGCCCUUGCUCUUUAACTT against Izumo1r,-2.23 (active)
20,GGUGAUUGGGAAUUGAAAATT against F3,0.341
21,GGCUGAGGAGAUAACCAUATT against Nemp2,-0.701
22,CCUCACGGCCUUAUAUCUCTT against Fmod,-1.8

row,Sequence,z-score
1,GCAACUGGUGAUAAGGUGUTT against Flywch1,0.486
2,CCUUUGAAAAAGCUUGCCATT against Tor1aip2,0.0385
3,GGAUAAUGGAGCAAAUUGCTT against Slc22a1,-0.522
4,GGAUUUGAGGUUUUAGGAATT against Qtrt2,-0.0174
5,GGCCUUCUAAAGCUGUGAUTT against 6330403K07Rik,-2.7 (active)
6,CGAUGACAUCAGGAUUGUUTT against Adgrg7,-0.124
7,CCAUCACGAGUGAAUUCGATT against Olfr945,-2.13 (active)
8,GCCGGUUGGAACAAAAGGCTT against E130018O15Rik,0.993
9,GGUUGUCAUAAUCUUGUUATT against Irgq,-0.59
10,GCUACUAUGUGCCCUGAUATT against Ms4a7,-0.458
11,GGAGAAAGGUGCUUCCGAUTT against Mrpl19,0.47
12,GCACUGGAAAUUGUAUAAATT against Hyal6,2.19 (active)
13,GGAUACAAAUCAGGUUCUCTT against Kansl2,0.0399
14,CCAUGACAAUGAAUAUCCUTT against Ms4a19,-1.24
15,GGUCCUAAUUCGAAGCAGATT against Emc3,-0.589
16,GCAGUGAUCCGGAACAAAUTT against Tmc3,-0.455
17,GCAAAGGAGGCUUCUAUUGTT against Olfr380,-0.803
18,GGGACAUGAGCCAUUCAUCTT against Lcor,0.749
19,CCUUCCUGUUGUCAUGAGATT against Eipr1,-0.868
20,GCCCAUGACCAGUUCAAGUTT against Actn4,0.63
21,GCGCAGAACCCAGAUGAAGTT against Necap2,0.836
22,GCAACGACUCUAAUGACUUTT against Slc38a1,-0.515

row,Sequence,z-score
1,CCCAGUAAAUAAGAGUACATT against Treml1,-1.33
2,GGCACAUACGCUAUGAAGCTT against Prl2c5,-0.0959
3,GGGACUUAUGUACAACUUCTT against Idua,1.53
4,GGCCAACUUCCUUUUUAAATT against Tomm40,-0.0619
5,UCAUAGCAGAGAUUAGAAUTT against Hsfy2,-0.951
6,GGCUGAACUGAUCCUGUACTT against Kcnh3,-2.22 (active)
7,GGUUGAUGGGAAAACAAUATT against Rab11a,-0.6
8,GGACAAUGUGGACUUUGAUTT against Edem2,-2.33 (active)
9,GGAAGCAAUGUGAGAAAUUTT against Tmem91,2.54 (active)
10,GCACUUAUGGUUUAGAUGUTT against Prdm8,-0.127
11,GAAUGAACUGCUGAAAAAGTT against Klra16,0.462
12,GGCUCAAAACCACACCACUTT against Olfr477,-2.75 (active)
13,GCUGCCUCUUUCUUUGCUUTT against Pllp,-0.769
14,GUGGAAGACUUCACCGGACTT against Arxes1,2.01 (active)
15,GGAAAAGCAGACAUGUGAUTT against Dedd,-0.875
16,GGAUGAAACUAUUCAGCACTT against Chml,-0.635
17,GCUAACAUUGUAAAUGCACTT against Dmrta1,0.467
18,GGAGUGCUUUUAAAUCCCUTT against Rreb1,-1.43
19,GAACAUGGAAAGCAGCAUUTT against Lce1m,-0.757
20,GGCGAUUCUGGCUCUCUUUTT against Commd9,1.28
